Measurements reported in ChEMBL document CHEMBL3988442, “University of Dundee, Small-Polar-MMV Screening Library” (2021).
In all, about 48,000 compounds went through this assay and about 13,000 (27%) showed an effect of 50% or more. This is one part of the list.

test system: Wolbachia pipientis; assay: Anti-Wolbachia Cell-Based Screen; assay type: functional; design: scale not given: in the data most compounds retested in dose-response had high values; conditions: 5 µM

Compound | Percent Effect
O=C(O)C(F)(F)F.O=C(c1ccc(F)cc1)N1C[C@@H]2COC[C@]2(COc2cccnc2)C1 | 125.5%
CCOc1cc(CNc2nnn(C)n2)ccc1OCc1ccc(Cl)cc1 | 121.9%
COCC(=O)N1CCN(C(C)=O)C[C@@H]1C(=O)OC | 18.89%
O=C(NCc1cccs1)c1nc2c(o1)CN(C(=O)c1cccnc1)C2.O=C(O)C(F)(F)F | 7.988%
CCN(CC)Cc1cc(C(=O)N2CCC3(CC2)NCCNC3=O)c(C)o1 | -9.012%
Cn1nnc2cc(C(=O)N3CCC(Nc4cccnn4)CC3)ccc21 | 108.7%
COc1ccc(CCC2CCCCN2)cc1.Cl (configuration not stated) | 100.4%
CC(C)Nc1nc2c(s1)C(=O)CN(CC1CC1)C2 | 101.7%
Cc1ccoc1C(=O)N1CCc2ccc(=O)n(CCN(C)C)c2CC1.O=C(O)C(F)(F)F | 99.37%
CCc1nc(CN2CCCN(c3ncnc4ccccc34)CC2)no1 | 29.73%
Cc1ncc(CNC(=O)Cc2ccc(Cl)cc2)c(C2CCCN2C)n1 (configuration not stated) | -6.333%
CCCSc1ccccc1NC(=O)N1CCN(C(=O)c2ccc[nH]2)CC1 | -3.563%
CCCN1CCCn2nc(CNC(=O)CN(C)C3CCCC3)cc2C1 | -1.804%
CCn1cc(-c2cncn2CCc2ccc3c(c2)OCCO3)cn1.Cl | 128.2%
O=C1N(Cc2ccccn2)C[C@H]2CN(S(=O)(=O)c3ccccc3)CCN12 | -3.737%
CCOc1nnc(CN(C)C2CCCN(c3ccc(C)nn3)C2)s1 (configuration not stated) | 91.1%
CNC(=O)C(C)(C)NC(=O)c1cc(OCC2CCC2)cc(C(=O)OC)c1 | -3.572%
CC(C)C(=O)NCCNc1nccc(-c2cc(C(=O)O)ccn2)n1 | -18.63%
Cc1cnn(C2CCCN(C(=O)c3cc(C4CC4)on3)C2)c1 (configuration not stated) | 8.361%
COc1ccnc(NC(=O)CSCc2cccnc2)c1 | 1.726%
Cc1ncsc1CN1Cc2cn(C)nc2C(COCC2CC2)C1.O=C(O)C(F)(F)F.O=C(O)C(F)(F)F (configuration not stated) | 13.37%
CN(C)C(=O)N1CCC(C(=O)NCCNc2ncccc2C#N)CC1 | -1.068%
CCN1CC(C(=O)NCc2nc(C3CCCCC3)no2)CC1=O (configuration not stated) | -30.34%

Compound | Percent Effect
OC1(CN2CCCCC2)CCN(Cc2c[nH]c(CC3CCCC3)n2)C1 (configuration not stated) | 5.378%
Cc1nc(CN2CCCC(c3nccs3)C2)cs1 (configuration not stated) | 114.8%
COc1ccc(Cl)cc1NC(=O)CCNc1ccc(C#N)cn1 | -1.327%
CCc1nnc(N2CCN(c3ccccc3)C(=O)C2)o1 | 1.843%
CN(CC(=O)Nc1cc(C(F)(F)F)c[nH]c1=O)Cc1ccccc1 | -11.84%
COCCN1CCC2(CC1)CC(CC(N)=O)c1ccc(F)cc12 (configuration not stated) | 8.076%
O=C(c1cccnc1)N1CCc2onc(CN3CCCC3)c2C1 | -1.696%
CCSC1=Nc2c(cnn2-c2ccc(Cl)cc2)C2=NCCCN12 | 119%
Cn1cc(C(=O)N2CCCC(n3cccn3)C2)c2ccccc21 (configuration not stated) | -10.45%
CCC1CCCCN1C(=O)CCn1cnc2sccc2c1=O (configuration not stated) | 3.224%
CC(C)(NS(C)(=O)=O)c1nc(-c2ccc(F)cc2Cl)no1 | 95.59%
CN1C(=O)CCN(C(=O)C2CC=CC2)c2ccccc21 | 2.91%
Cc1ccc(CN2CC[C@H]3C[C@@H](c4nc(C5CC5)cs4)O[C@@H]3C2)o1 | -2.385%
O=C(NC1CCCC1)N1CC[C@H]2[C@H]1CCN2c1nncs1.O=C(O)C(F)(F)F | 1.453%
CNC(=O)CC1c2cccnc2C(=O)N1Cc1ccccc1 (configuration not stated) | 136.6%
Cc1ccc(O)c(C(=O)N2CCCC2CC(=O)c2cnn(C)c2)c1 (configuration not stated) | -14.12%
CC(C)COc1ccccc1C(N)CC(C)C (configuration not stated) | 3.721%
CCc1nc(CN2CCCC(N(C)CCn3cncn3)C2)no1 (configuration not stated) | 8.167%
COc1cc(C(=O)NC(CC(=O)O)c2cccs2)cc(Cl)c1OC (configuration not stated) | 14.71%
Cc1c(NC(C)C(C)C)cccc1C(=O)NCc1nccn1C (configuration not stated) | -7.954%
Cc1ccc(-n2nnc(CC(=O)N3CCOCC3)c2C)cc1 | -5.261%
CCCn1ncc(C(=O)N2CCN([C@H]3CCCC[C@@H]3O)CC2)c1C | 2.84%
CCN(c1ccc(C(=O)N2CCC(C)CC2)cc1)S(=O)(=O)CC | 137.9%

Compound | Percent Effect
Cc1nc[nH]c1-c1nccn1-c1ccc(C(N)=O)c(N2CCCC2)c1 | 8.513%
O=C(O)C1c2nc[nH]c2CCN1CC(c1ccccc1)c1ccccc1 (configuration not stated) | -19.87%
CC(C)CC(=O)N1CCC(Nc2nc(O)cc(-c3ccsc3)n2)CC1 | 93.38%
O=C(O)C(F)(F)F.O=C(O)C(F)(F)F.c1ccc(OCc2n[nH]c3c2CN(CC2CC2)C3)nc1 | 5.634%
Cc1nc(C)n(CC2CCCN(CCC(=O)NC3CCCCC3)C2)n1 (configuration not stated) | 153.2%
O=C(c1cccc2c1OCCO2)N1CCCCC1Cn1cccn1 (configuration not stated) | 4.366%
O=C(O)C(F)(F)F.O=C([C@@H]1CN(Cc2nccs2)C[C@H]2OCC[C@H]21)N1CCOCC1 | -26.11%
CC(C)C1CN(C(=O)c2csc(CN(C)C)n2)CCC(=O)N1CC1CC1 (configuration not stated) | -2.363%
COc1cc(F)ccc1CC(=O)N1CC[C@H]2C(=O)NCCO[C@H]2C1 | -55.09%
CC(C)c1nc(C(=O)NCCn2ccnc2)nn1-c1cccc(F)c1 | 0.4969%
CN(C)c1ncc2c(n1)CCCC2NC(=O)c1ccsc1 (configuration not stated) | -6.116%
Cc1cccc(C)c1OC1CN(Cc2cnc(N3CCOCC3)nc2)C1 | -7.257%
COc1ccc(NC(=O)CSc2nncn2-n2cccc2)c(OC)c1 | 89.78%
CC(=O)NCCNC(=O)CN1CCN(Cc2nccn2C)C(C)C1 (configuration not stated) | 1.772%
COCc1nc(C(=O)NS(=O)(=O)c2cc(F)ccc2F)cs1 | 4.131%
CN1CCN(CCC(F)(F)C(F)F)CC12CCNC(=O)CC2 (configuration not stated) | 7.69%
Cc1cccn2cc(CN3CCCC(c4noc(C5CC5)n4)C3)nc12 (configuration not stated) | -10.66%
O=c1[nH]nc(CCCN2CCOCC2)n1-c1ccc(F)cc1F | 93.86%
CCc1nc(CC(=O)N2CCC(C(=O)N(CC)CC)CC2)cs1 | 9.803%
COc1c(CNCc2ccc(C(=O)N(C)C)cc2)c(C)nn1C.Cl | -9.305%
CNC(=O)C1CCCN1c1nc(C)c2ccccc2n1 (configuration not stated) | 9.069%
